Drawing on PubChem BioAssay (EPA / NIEHS), this text covers outcome and AC50 for 17 molecules.

Records with an inconclusive call do not appear. The source made the active and inactive calls. The calls were made as follows: active = hit-call score of the fitted dose curve at least 0.9, where 1 is the maximum; inconclusive = response in the unintended direction; inactive = score below 0.9.

Sequence of Glycogen synthase kinase-3 beta (Homo sapiens) (P49841 whole entry, looked up): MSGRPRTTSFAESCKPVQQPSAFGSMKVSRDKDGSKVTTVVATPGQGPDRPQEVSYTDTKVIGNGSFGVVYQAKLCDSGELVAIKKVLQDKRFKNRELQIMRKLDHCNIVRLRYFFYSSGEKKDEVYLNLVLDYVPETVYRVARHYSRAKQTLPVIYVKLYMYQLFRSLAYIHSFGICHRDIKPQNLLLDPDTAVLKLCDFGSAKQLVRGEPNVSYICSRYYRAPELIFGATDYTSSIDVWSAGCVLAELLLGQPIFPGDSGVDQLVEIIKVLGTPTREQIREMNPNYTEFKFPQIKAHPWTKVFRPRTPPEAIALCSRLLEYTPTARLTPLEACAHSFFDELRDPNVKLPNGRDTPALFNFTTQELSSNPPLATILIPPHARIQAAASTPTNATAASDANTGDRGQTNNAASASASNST
Sequence of human Mitogen-Activated Protein Kinase 1 (MAPK 1), MAPK1 (gene 5594) (P28482 whole entry, looked up): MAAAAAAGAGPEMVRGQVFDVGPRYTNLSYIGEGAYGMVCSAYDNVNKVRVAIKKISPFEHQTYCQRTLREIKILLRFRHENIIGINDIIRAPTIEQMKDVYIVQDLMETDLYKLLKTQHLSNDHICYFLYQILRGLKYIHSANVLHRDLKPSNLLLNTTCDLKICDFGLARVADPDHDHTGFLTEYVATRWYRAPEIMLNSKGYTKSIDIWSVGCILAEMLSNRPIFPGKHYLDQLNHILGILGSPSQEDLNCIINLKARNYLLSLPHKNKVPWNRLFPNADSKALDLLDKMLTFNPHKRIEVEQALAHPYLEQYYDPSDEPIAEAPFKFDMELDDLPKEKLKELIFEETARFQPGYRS

One experiment deals with human Fibroblast Growth Factor Receptor 1 (FGFR1), FGFR1 (gene 2260) (UniProt P11362). In words: NVS_ENZ_hFGFR1: NovaScreen (NVS) Enzymatic Assay for human Fibroblast Growth Factor Receptor 1 (FGFR1) (AID 2283159).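 As to AC50: hits lower the signal so potencies describe inhibitors of the kinase.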 Summed up: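 Cell-free recombinant kinase with fluorescent substrate, product separated by electrophoretic mobility shift; read 1 hour after dosing, loss of signal relative to DMSO. Initial screen in duplicate at 25 uM, actives followed in concentration series.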
Sequence of human Fibroblast Growth Factor Receptor 1 (FGFR1), FGFR1 (gene 2260) (P11362 whole entry, looked up): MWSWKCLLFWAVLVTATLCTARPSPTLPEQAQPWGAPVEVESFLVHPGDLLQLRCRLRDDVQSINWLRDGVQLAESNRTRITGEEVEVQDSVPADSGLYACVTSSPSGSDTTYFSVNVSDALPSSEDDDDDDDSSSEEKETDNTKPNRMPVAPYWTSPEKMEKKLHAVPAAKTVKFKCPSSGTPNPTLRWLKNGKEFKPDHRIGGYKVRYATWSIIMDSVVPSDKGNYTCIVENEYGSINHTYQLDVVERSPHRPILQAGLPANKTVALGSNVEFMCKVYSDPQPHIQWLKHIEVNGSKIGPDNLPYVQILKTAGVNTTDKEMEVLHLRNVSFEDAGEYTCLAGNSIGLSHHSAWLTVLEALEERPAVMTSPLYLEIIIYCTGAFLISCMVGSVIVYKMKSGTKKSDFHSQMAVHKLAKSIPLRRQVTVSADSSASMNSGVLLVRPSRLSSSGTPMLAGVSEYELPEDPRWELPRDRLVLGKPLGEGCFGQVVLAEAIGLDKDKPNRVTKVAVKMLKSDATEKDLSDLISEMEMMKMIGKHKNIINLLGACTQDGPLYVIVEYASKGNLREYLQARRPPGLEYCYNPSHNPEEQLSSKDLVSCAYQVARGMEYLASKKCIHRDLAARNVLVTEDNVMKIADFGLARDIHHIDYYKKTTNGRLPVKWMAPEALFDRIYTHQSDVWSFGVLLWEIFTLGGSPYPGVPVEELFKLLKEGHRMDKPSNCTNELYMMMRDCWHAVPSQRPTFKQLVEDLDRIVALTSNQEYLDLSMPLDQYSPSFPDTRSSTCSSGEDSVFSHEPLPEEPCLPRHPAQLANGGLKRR
As for `CCNc1nc(Cl)nc(NC(C)(C)C)n1`, the outcome was inactive.

Turning to `ClC(Cl)(Cl)c1ccccc1`, the molecule was called inactive.

For orientation: AC50 means the midpoint of the concentration-response curve, whichever way the signal moves. As for `CC1(C)CN=C(NN=C(/C=C/c2ccc(C(F)(F)F)cc2)/C=C/c2ccc(C(F)(F)F)cc2)NC1`, the AC50 is 13.6 µM (active).

On to `ClC1=C(Cl)C2(Cl)C3C(Cl)C(Cl)CC3C1(Cl)C2(Cl)Cl` (stereo not given), for which the molecule was classed as inactive.

Consider `CCCCN(CCCC)N=O`, for which the molecule was classed as inactive.

Take `O=[N+]([O-])c1ccccc1`: the molecule was classed as inactive.

`O=P1(N(CCCl)CCCl)NCCCO1` (stereo not given): the molecule was called inactive.

Turning to `CSC(C)(C)C=NO`, the call was inactive.

A further experiment concerns the target Glycogen synthase kinase-3 beta (Homo sapiens) (UniProt P49841). In words: NVS_ENZ_hGSK3b: NovaScreen (NVS) Enzymatic Assay for human Glycogen Synthase Kinase-3 beta (GSK3b) (AID 2283165). In short, it runs like this:
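Recombinant enzyme with specific fluorescent substrate, 1 h, product separated by electrophoretic mobility shift. Primary duplicate screen at 25 uM; actives (e.g. 30% inhibition) followed in singleton concentration-response to 50 uM. Signal loss fitted versus DMSO.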
Take `CCOC(=O)c1ccccc1C(=O)OCC`: the result was inactive.

With `Cc1ccc(O)cc1C`, the result was inactive.

As for `CC(C)(C)OOC(C)(C)C`, the molecule was called inactive.

Take `CCOS(=O)(=O)OCC`: the result was inactive.

`CC(C)(C)c1ccc(O)cc1`: the outcome was inactive.

Regarding `c1ccc(OP(Oc2ccccc2)Oc2ccccc2)cc1`, the molecule was called inactive.

In the case of `CCC(C)(C)c1ccc(O)cc1`, the molecule was classed as inactive.

Turning to `OCC1CO1` (stereo not given), the call was inactive.

On to `Nc1ccc2ccccc2c1`, for which the molecule was classed as inactive.

In a further experiment the target is human Mitogen-Activated Protein Kinase 1 (MAPK 1), MAPK1 (gene 5594) (UniProt P28482). In words: NVS_ENZ_hMAPK1: NovaScreen (NVS) Enzymatic Assay for human Mitogen-Activated Protein Kinase 1 (MAPK 1) (AID 2283175). The protocol:
NVS_ENZ_hMAPK1 is a biochemical, single-readout assay that uses extracted gene-proteins in a cell-free assay. Measurements were taken 1 hour after chemical dosing in a 384-well plate.NVS_ENZ_hMAPK1 is one of one assay component(s) measured or calculated from the NVS_ENZ_hMAPK1 assay. It is designed to make measurements of enzyme activity, a form of enzyme reporter, as detected with fluorescence intensity signals by Fluorescence and electrophoretic mobility shift technology.Data from the assay component NVS_ENZ_hMAPK1 was analyzed into 1 assay endpoint. This assay endpoint, NVS_ENZ_hMAPK1, was analyzed in the positive analysis fitting direction relative to DMSO as the negative control and baseline of activity. Using a type of enzyme reporter, loss-of-signal activity can be used to understand changes in the enzymatic activity as they relate to the gene MAPK1. Furthermore, this assay endpoint can be referred to as a primary readout, because this assay has produced multiple assay endpoints where this one serves a enzymatic activity function. To generalize the intended target to other relatable targets, this assay endpoint is annotated to the kinase intended target family, where the subfamily is serine/threonine kinase.
Binding assays used specific radioligands (tritiated, iodinated) with non-radioactive competitive displacement ligands in agonist or antagonist protocols (as indicated) and various reference compounds and inhibitors to titrate specific binding to receptors and transporters. Most enzyme assays (CYPs, kinases, phosphatases, proteases, HDACs) used recombinant protein and specific substrates (fluorescence mostly, some colorimetric and radioactive) and inhibitors, followed by a biochemical separation of substrate and product. All assays for the biochemical HTS were initially run in duplicate at a single concentration (10 uM for CYP450 assays and 25 uM for all others). […]
Take `Cc1ccc(O)cc1C`: the outcome was inactive.

In the case of `CC(C)(C)OOC(C)(C)C`, the call was inactive.

Consider `ClC1=C(Cl)C2(Cl)C3C(Cl)C(Cl)CC3C1(Cl)C2(Cl)Cl` (stereo not given), for which the call was inactive.
